Results filed as inconclusive are left out. The source made the active and inactive calls. Unless noted, calls follow the shape of the dose curve; as a rule, active = well fitted curve in the direction sought with a large enough effect in the repeat runs; inconclusive = weak or mixed curves; inactive = no such curve, though single readings can be large; an effect the other way counts as inactive or inconclusive.
Assays:
[1] = qHTS assay to identify aromatase inhibitors - cell viability counter screen (AID 743084);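 also: cells stimulated with testosterone during compound exposure; nearly all actives have a fitted effect of over 55% in size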
[2] = biological target: Aryl hydrocarbon receptor (Homo sapiens) (UniProt P35869); experiment: qHTS assay to identify small molecule that activate the aryl hydrocarbon receptor (AhR) signaling pathway (AID 743085);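 also: HG2L7.5c1 human HepG2 liver cells with stably integrated DRE-driven firefly reporter; series mostly up to about 70 µM; nearly all actives have a fitted effect of over 15% in size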
In short: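 Luminescence (ONE-Glo) from a dioxin-responsive-element luciferase reporter in HG2L7.5c1 HepG2 cells after 24 hr compound exposure at 37C; viability measured by CellTiter-Fluor fluorescence beforehand.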

[3] = qHTS assay to identify small molecule that activate the aryl hydrocarbon receptor (AhR) signaling pathway - cell viability counter screen (AID 743086);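 also: HepG2 liver cells carrying the AhR DRE luciferase reporter; series mostly up to about 70 µM; nearly all actives have a fitted effect of over 45% in size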
In short: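 HepG2-AhR-luc (HG2L7.5c1) cells, 4000/well, were preincubated 5 h at 37C, exposed to compound in qHTS format for 24 hr at 37C, then given CellTiter-Fluor for 30 min; viability was read as fluorescence in the reporter wells.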

[4] = biological target: Peroxisome proliferator-activated receptor gamma (Homo sapiens) (UniProt P37231); experiment: qHTS assay to identify small molecule agonists of the peroxisome proliferator-activated receptor gamma (PPARg) signaling pathway (AID 743094; active = well fitted activation curve with a large enough effect in the signal ratio in the repeat runs, not every such curve was filed as active; the % refers to the signal ratio)
In short: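 Beta-lactamase FRET fluorescence was the read-out after a 1 h room-temperature substrate step, following 17 h compound treatment at 37C of HEK293H cells expressing a UAS-driven bla reporter responsive to PPARg.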

[5] = biological target: Peroxisome proliferator-activated receptor gamma (Homo sapiens) (UniProt P37231); experiment: qHTS assay to identify small molecule antagonists of the peroxisome proliferator-activated receptor gamma (PPARg) signaling pathway (AID 743191; calls by dose curve; also: series mostly up to about 63 µM; nearly all actives have a fitted effect of over 30% in size)
In short: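 GeneBLAzer PPARg UAS-bla HEK293H cells carrying a UAS-driven beta-lactamase reporter were plated at 3000 cells/well, preincubated 5 h at 37C, then given compound for 17 h at 37C; LiveBLAzer B/G FRET substrate was read after 1 h at room temperature.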

[6] = qHTS assay for small molecule agonists of the antioxidant response element (ARE) signaling pathway (AID 743202; active = well fitted activation curve with a large enough effect in the signal ratio in the repeat runs, not every such curve was filed as active; the % refers to the signal ratio)
In short: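 Read-out: LiveBLAzer B/G FRET substrate fluorescence after 2 h at room temperature, following 16 h compound treatment at 37 C of HepG2 cells carrying an ARE-driven beta-lactamase reporter.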

[7] = qHTS assay for small molecule agonists of the antioxidant response element (ARE) signaling pathway - cell viability counter screen (AID 743203; calls by dose curve; also: nearly all actives have a fitted effect of over 55% in size)
In short: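 HepG2 cells carrying ARE-driven beta-lactamase; 2,000 cells/well; 5 hrs plating; compound pinned from DMSO; 16 hrs 37C/5% CO2; CellTiter-Glo added; 30 min RT; luminescence.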

[8] = qHTS assay for small molecule activators of the heat shock response signaling pathway - cell viability counter screen (AID 743209); also: nearly all actives have a fitted effect of over 50% in size
In short: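 Luminescence from CellTiter-Glo, added after the beta-lactamase FRET read, gave the viability signal. Cells were HSE-bla HeLa treated with DMSO-dissolved compounds for 5 h at 37 C following overnight plating.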

[9] = qHTS assay for small molecule activators of the heat shock response signaling pathway (AID 743210; active = well fitted activation curve with a large enough effect in the signal ratio in the repeat runs, with a control signal flat, not every such curve was filed as active; the % refers to the signal ratio; also: series mostly up to about 63 µM)
In short: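 HSE-bla HeLa cells (beta-lactamase reporter under heat shock response elements) were exposed to compounds for 5 h at 37 C, then loaded with LiveBLAzer B/G FRET substrate for 2.5 h at room temperature before fluorescence reading.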

[10] = qHTS assay to identify small molecule agonists of the peroxisome proliferator-activated receptor delta (PPARd) signaling pathway - cell viability counter screen (AID 743211); also: nearly all actives have a fitted effect of over 55% in size
In short: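 Viability was measured as CellTiter-Glo luminescence (30 min, room temperature) in the same wells as the beta-lactamase readout. GeneBLAzer PPARd UAS-bla HEK293H cells received compound after 5 h plating and were incubated 17 h at 37 C.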

[11] = biological target: Peroxisome proliferator-activated receptor delta (Homo sapiens) (UniProt Q03181); experiment: qHTS assay to identify small molecule agonists of the peroxisome proliferator-activated receptor delta (PPARd) signaling pathway (AID 743212; calls by dose curve)
In short: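 GeneBLAzer PPARd UAS-bla HEK293H cells (beta-lactamase reporter under UAS control), plated and rested 5 h at 37 C, then exposed to compounds in DMSO at 37 C; LiveBLAzer B/G FRET substrate added, 2 h room temperature, fluorescence read.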

[12] = qHTS assay to identify small molecule antagonists of the peroxisome proliferator-activated receptor delta (PPARd) signaling pathway - cell viability counter screen (AID 743213); also: nearly all actives have a fitted effect of over 50% in size
In short: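 Same-well viability: cells pre-incubated 5 h, dosed with compound plus 300 nM L165041, kept 17 h at 37 C, FRET substrate 2 h RT, then CellTiter-Glo 30 min RT and luminescence.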

[13] = biological target: Peroxisome proliferator-activated receptor delta (Homo sapiens) (UniProt Q03181); experiment: qHTS assay to identify small molecule antagonists of the peroxisome proliferator-activated receptor delta (PPARd) signaling pathway (AID 743215; active = well fitted inhibition curve with a large enough effect in the signal ratio in the repeat runs, not every such curve was filed as active; the % refers to the signal ratio;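 also: cells stimulated with agonist L165041 at 300 nM final during compound exposure; series mostly up to about 62 µM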)
In short: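 Read-out is beta-lactamase FRET fluorescence, measured 2 h after substrate addition at room temperature. Beforehand, UAS-bla HEK293H cells carrying the PPARd reporter were exposed to compounds with L165041 at 300 nM final for 17 h at 37 C.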

[14] = qHTS assay to identify small molecule antagonists of the farnesoid-X-receptor (FXR) signaling pathway - cell viability counter screen (AID 743221; active = well fitted cell-killing curve with a large enough effect in the repeat runs, not every such curve was filed as active; also: nearly all actives have a fitted effect of over 50% in size)
In short: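 Cytotoxicity counter screen run in the FXR-bla reporter wells: HEK 293T cells exposed to compound with 50 uM (final) chenodeoxycholic acid for 16 h, 37 C, then viability measured by CellTiter-Glo luminescence after 30 min, room temperature.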

[15] = biological target: Vitamin D3 receptor (Homo sapiens) (UniProt P11473); experiment: qHTS assay to identify small molecule agonists of the vitamin D receptor (VDR) signaling pathway (AID 743222; calls by dose curve)
In short: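 VDR-bla cells, 2,000/well; 4 h preincubation 37C; cpd (DMSO) 16 h; LiveBLAzer B/G substrate 2 h RT; fluorescence intensity read.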

[16] = biological target: Vitamin D3 receptor (Homo sapiens) (UniProt P11473); experiment: qHTS assay to identify small molecule antagonists of the vitamin D receptor (VDR) signaling pathway (AID 743223; active = well fitted inhibition curve with a large enough effect in the signal ratio in the repeat runs, not every such curve was filed as active; the % refers to the signal ratio)
In short: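 Antagonist mode: compound added to VDR-bla cells alongside agonist 1alpha,25-dihydroxyvitamin D3 (3 nM final), incubation 16 h at 37C. Read-out is LiveBLAzer FRET fluorescence, 2 h at room temperature.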

[17] = qHTS assay to identify small molecule antagonists of the peroxisome proliferator-activated receptor gamma (PPARg) signaling pathway - cell viability counter screen (AID 743194); also: nearly all actives have a fitted effect of over 55% in size
In short: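 PPARg-UAS-bla HEK293H cells were plated, rested 5 h at 37 C, then treated with compounds plus rosiglitazone (50 nM final) for 17 h at 37 C; viability was then read by CellTiter-Glo luminescence after 30 min at room temperature.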

[18] = qHTS assay to identify small molecule agonists of the farnesoid-X-receptor (FXR) signaling pathway - cell viability counter screen (AID 743218); also: nearly all actives have a fitted effect of over 45% in size
In short: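 HEK 293T FXR-bla cells; 5 h pre-incubation, 16 h compound exposure at 37 C; LiveBLAzer substrate 2 h RT, then CellTiter-Glo 30 min RT, luminescence.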

[19] = biological target: Bile acid receptor (Homo sapiens) (UniProt Q96RI1); experiment: qHTS assay to identify small molecule antagonists of the farnesoid-X-receptor (FXR) signaling pathway (AID 743217; active = well fitted inhibition curve with a large enough effect in the signal ratio in the repeat runs, not every such curve was filed as active; the % refers to the signal ratio)
In short: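 HEK 293T FXR-UAS-bla, 5000 cells/well; compound + CDCA 50 uM final; 16 h, 37 °C; B/G FRET substrate 2 h RT; fluorescence.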

[20] = biological target: Bile acid receptor (Homo sapiens) (UniProt Q96RI1); experiment: qHTS assay to identify small molecule agonists of the farnesoid-X-receptor (FXR) signaling pathway (AID 743220; active = well fitted activation curve with a large enough effect in the signal ratio in the repeat runs, not every such curve was filed as active; the % refers to the signal ratio)
In short: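 Beta-lactamase reporter under UAS control in GeneBLAzer FXR HEK 293T cells (5000/well) measured with LiveBLAzer FRET substrate after 2 h at room temperature. Compound exposure lasted 16 h at 37C.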

Measured: Potency

Aryl hydrocarbon receptor (Homo sapiens), sequence (P35869 whole entry, looked up): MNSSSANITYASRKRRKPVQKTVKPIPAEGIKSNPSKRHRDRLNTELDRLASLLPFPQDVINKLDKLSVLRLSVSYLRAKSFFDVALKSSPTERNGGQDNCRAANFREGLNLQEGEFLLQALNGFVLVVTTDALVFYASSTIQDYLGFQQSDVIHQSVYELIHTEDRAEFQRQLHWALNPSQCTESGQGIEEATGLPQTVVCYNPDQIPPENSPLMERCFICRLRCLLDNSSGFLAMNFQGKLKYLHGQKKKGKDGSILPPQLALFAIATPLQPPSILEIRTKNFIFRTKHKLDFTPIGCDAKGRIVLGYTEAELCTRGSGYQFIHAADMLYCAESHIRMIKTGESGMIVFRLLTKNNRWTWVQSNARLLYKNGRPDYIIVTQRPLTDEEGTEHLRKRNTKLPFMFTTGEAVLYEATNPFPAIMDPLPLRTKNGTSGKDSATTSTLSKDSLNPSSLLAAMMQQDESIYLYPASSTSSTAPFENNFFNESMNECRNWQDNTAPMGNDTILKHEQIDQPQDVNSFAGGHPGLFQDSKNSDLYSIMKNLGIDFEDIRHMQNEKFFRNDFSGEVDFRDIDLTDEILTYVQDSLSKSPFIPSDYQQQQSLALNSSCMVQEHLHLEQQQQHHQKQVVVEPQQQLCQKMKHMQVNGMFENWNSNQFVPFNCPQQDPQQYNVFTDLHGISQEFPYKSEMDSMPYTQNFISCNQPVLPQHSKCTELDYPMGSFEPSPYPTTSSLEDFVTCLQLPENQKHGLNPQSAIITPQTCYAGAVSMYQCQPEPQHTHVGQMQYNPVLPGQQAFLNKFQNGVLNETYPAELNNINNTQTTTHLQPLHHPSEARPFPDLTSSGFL
Peroxisome proliferator-activated receptor gamma (Homo sapiens), sequence (P37231 whole entry, looked up): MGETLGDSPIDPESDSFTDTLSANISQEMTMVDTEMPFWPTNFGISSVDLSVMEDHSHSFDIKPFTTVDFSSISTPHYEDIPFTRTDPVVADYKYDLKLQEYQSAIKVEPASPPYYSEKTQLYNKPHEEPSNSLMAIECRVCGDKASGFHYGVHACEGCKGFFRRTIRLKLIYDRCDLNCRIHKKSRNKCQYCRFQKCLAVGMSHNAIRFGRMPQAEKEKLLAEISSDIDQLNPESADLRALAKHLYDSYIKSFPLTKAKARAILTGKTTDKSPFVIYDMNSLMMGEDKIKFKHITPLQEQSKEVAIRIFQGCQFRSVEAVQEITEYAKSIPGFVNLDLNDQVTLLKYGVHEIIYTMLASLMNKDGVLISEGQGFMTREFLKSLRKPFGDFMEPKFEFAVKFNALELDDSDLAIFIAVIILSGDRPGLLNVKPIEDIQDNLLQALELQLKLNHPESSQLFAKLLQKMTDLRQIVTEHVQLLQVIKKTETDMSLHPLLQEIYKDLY
Bile acid receptor (Homo sapiens), sequence (Q96RI1 whole entry, looked up): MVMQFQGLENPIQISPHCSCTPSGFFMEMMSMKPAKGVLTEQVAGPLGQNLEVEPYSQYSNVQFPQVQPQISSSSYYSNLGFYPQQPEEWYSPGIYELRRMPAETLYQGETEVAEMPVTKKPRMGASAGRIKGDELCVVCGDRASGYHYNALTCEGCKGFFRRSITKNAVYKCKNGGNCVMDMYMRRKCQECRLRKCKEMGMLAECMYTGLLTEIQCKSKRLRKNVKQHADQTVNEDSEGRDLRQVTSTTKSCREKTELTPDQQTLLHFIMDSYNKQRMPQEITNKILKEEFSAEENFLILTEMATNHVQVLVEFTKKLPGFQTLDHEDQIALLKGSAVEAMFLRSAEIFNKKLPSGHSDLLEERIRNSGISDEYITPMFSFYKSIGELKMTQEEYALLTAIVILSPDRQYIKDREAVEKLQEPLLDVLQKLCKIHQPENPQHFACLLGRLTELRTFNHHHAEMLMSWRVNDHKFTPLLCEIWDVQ
Peroxisome proliferator-activated receptor delta (Homo sapiens), sequence (Q03181 whole entry, looked up): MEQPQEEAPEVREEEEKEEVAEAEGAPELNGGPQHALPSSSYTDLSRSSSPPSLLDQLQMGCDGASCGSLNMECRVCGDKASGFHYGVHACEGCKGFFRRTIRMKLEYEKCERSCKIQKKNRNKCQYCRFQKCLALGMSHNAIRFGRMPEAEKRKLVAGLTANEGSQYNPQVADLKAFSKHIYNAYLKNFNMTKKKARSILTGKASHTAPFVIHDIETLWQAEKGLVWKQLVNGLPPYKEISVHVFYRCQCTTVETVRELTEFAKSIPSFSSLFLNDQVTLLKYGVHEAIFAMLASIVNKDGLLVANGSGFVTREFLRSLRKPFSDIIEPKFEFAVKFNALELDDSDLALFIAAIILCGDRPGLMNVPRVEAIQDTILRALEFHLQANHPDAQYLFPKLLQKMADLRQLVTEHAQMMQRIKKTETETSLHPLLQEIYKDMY
Vitamin D3 receptor (Homo sapiens), sequence (P11473 whole entry, looked up): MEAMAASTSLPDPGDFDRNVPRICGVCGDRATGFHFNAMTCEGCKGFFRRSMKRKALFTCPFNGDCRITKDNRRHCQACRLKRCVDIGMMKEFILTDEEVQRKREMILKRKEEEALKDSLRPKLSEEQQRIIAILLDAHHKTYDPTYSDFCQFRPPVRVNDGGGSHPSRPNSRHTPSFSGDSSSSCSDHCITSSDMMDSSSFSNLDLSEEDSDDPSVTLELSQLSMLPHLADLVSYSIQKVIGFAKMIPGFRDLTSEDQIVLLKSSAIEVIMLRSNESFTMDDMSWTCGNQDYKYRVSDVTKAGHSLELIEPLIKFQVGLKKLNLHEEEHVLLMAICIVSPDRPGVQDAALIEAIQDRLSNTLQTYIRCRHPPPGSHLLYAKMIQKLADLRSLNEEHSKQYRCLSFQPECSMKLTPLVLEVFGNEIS

O=C(O)c1ccccc1C(=O)Nc1ccc(S(=O)(=O)Nc2nccs2)cc1
inactive: [1] | [2] | [3] | [4] | [5] | [6] | [7] | [8] | [9] | [10] | [11] | [12] | [13] | [14] | [15] | [16]

Nc1ccc(S(=O)(=O)NC(=O)c2ccccc2)cc1
inactive: [1] | [2] | [3] | [4] | [5] | [17] | [7] | [8] | [9] | [10] | [11] | [12] | [13] | [18] | [14]

C[CH2][Ge]([Cl])([CH2]C)[CH2]C
inactive: [1] | [2] | [3] | [4] | [5] | [17] | [6] | [8] | [9] | [10] | [11] | [12] | [13] | [19] | [18] | [20] | [14] | [15] | [16]

CCCCC(CC)COC(=O)c1ccccc1 (centres undefined)
inactive: [1] | [2] | [3] | [4] | [5] | [6] | [7] | [8] | [9] | [10] | [11] | [12] | [18] | [14] | [16]

CCCO
inactive: [1] | [2] | [3] | [4] | [5] | [6] | [7] | [8] | [9] | [10] | [11] | [12] | [13] | [18] | [14] | [15]

O=C1c2ccccc2-c2ccccc21
inactive: [1] | [2] | [3] | [4] | [5] | [17] | [6] | [8] | [9] | [10] | [11] | [12] | [13] | [19] | [20] | [14]

Cc1nc(C)nc(N2C[C@@H](C)N(c3ccnc([C@@H](C)O)n3)[C@@H](C)C2)n1
inactive: [1] | [2] | [3] | [4] | [5] | [17] | [7] | [8] | [9] | [10] | [12] | [19] | [18] | [20] | [14] | [15] | [16]

C=CCOCC(O)CCl (centres undefined)
inactive: [1] | [2] | [3] | [4] | [5] | [17] | [7] | [8] | [9] | [10] | [11] | [12] | [13] | [14] | [15] | [16]

CN(C1CCCCC1)S(=O)(=O)c1ccccc1N
inactive: [1] | [2] | [3] | [4] | [5] | [17] | [7] | [8] | [9] | [10] | [11] | [12] | [13] | [19] | [18] | [20] | [14] | [15] | [16]

CO[Si](CCCS)(OC)OC
inactive: [1] | [2] | [3] | [4] | [5] | [17] | [7] | [8] | [9] | [10] | [11] | [12] | [19] | [18] | [20]

CC1CCC(C(C)(C)S)C(=O)C1 (centres undefined)
inactive: [1] | [2] | [3] | [4] | [5] | [17] | [7] | [8] | [9] | [10] | [11] | [12] | [19] | [20] | [14] | [16]

O=c1[nH]c(=O)c2ccccc2o1
inactive: [1] | [2] | [3] | [4] | [5] | [6] | [7] | [8] | [9] | [10] | [12] | [19] | [18] | [20] | [14]

Nc1cc(S(=O)(=O)O)ccc1S(=O)(=O)O
inactive: [1] | [2] | [3] | [4] | [5] | [17] | [7] | [8] | [9] | [10] | [11] | [12] | [19] | [18] | [20] | [14] | [15] | [16]

CCC(=O)OCCC(C)CCC=C(C)C (centres undefined)
inactive: [1] | [2] | [3] | [4] | [5] | [17] | [7] | [8] | [9] | [10] | [11] | [12] | [18] | [14] | [15] | [16]

C=C(C)C(=O)OC1CC(C)CC(C)(C)C1 (centres undefined)
inactive: [1] | [2] | [3] | [4] | [5] | [17] | [7] | [8] | [10] | [11] | [19] | [18] | [20] | [14] | [15] | [16]

NS(=O)(=O)c1ccc(Cl)c(S(N)(=O)=O)c1
inactive: [1] | [2] | [3] | [4] | [5] | [17] | [7] | [8] | [9] | [10] | [12] | [18] | [14] | [15] | [16]

CCCCCCCCCCCCC
inactive: [1] | [2] | [3] | [4] | [5] | [17] | [7] | [8] | [9] | [11] | [19] | [20] | [14] | [15]
